92 molecules from PubChem BioAssay AID2314 (National Center for Advancing Translational Sciences (NCATS), 2010) can be followed below.

Structures are written as SMILES. The whole screen tested about 300,000 compounds, of which about 37,000 (12%) were called active. The sample holds actives, similar compounds and a random draw of the others, so the mix is not that of the screen. Unmarked numbers belong to inactive results. Rule as the data show it: active = max response mostly above about 13% (no sharp cut-off); inactive = mostly below about 14%.

The nature of this experiment: Cycloheximide Counterscreen for Small Molecule Inhibitors of Shiga Toxin. Also: read at 38.3 µM for the half of the compounds with a filed dose; 0% is about no effect. As to conditions: cell reporter, cycloheximide protein synthesis inhibition counterscreen; stronger effect = higher value.
As for `COc1cc2ccccc2cc1C(=O)Nc1ccccc1C`, the max response is 29.7% (active).
Next, `O=C(C1CCCO1)N1CCN(C(=S)NC2CC2)CC1` (configuration not stated): -1.72%; `CCc1ccc(/C=C2\SC(N3CCOCC3)=NC2=O)cc1`: 17.2%.
The figure for `CC1CN(C(=S)Nc2ccc(Br)cc2Cl)CC(C)O1` (configuration not stated) is 0.924%; for `CC(=O)c1cc(CN2CCC(C(=O)Nc3cccc(-c4cscn4)c3)CC2)cs1` it is 1.1%.
Next, `O=C(Nc1ccc2oc(-c3ccc4ccccc4c3)nc2c1)c1cccs1`: 42.5% (active); `CCc1cc2c(N3CCN(c4nnc(CC)s4)CC3)ncnc2s1`: -4.57%.
`COc1cccc(/C=C2/SC(=S)N(CC(=O)NC3C=CS(=O)(=O)C3)C2=O)c1` (configuration not stated): the max response is 8.26%.
The figure for `COc1ccc(S(=O)(=O)N/N=C\c2ccc(OC)c(COc3ccc(C)cc3[N+](=O)[O-])c2)cc1` is -1.1%; for `CC(NC(=O)CCCC1CCCCC1)c1ccc(S(N)(=O)=O)cc1` (configuration not stated) it is -1.75%; for `CCCCOP(=O)(c1ccc(N(C)C)cc1)C(O)c1cc(OC)ccc1OC` (configuration not stated) it is -3.9%.
Next, `C=CCn1c(Oc2ccc(C(=O)OC)cc2)nc2c1c(=O)n(C)c(=O)n2C`: -5.23%; `O=C1/C(=C\c2ccccc2Cl)SC(=S)N1CCC(=O)N1CCCc2ccccc21`: -2.48%.
Next, `Cc1cc(C)cc(N(CCC#N)C(=O)CN2C(=O)NC3(CCCC3)C2=O)c1`: 1.6%; `Cc1ccc(-n2ncc3c(Nc4cccc(C(=O)O)c4)ncnc32)cc1`: 45.3% (active); `CCCc1ccc(OCC(=O)NNC(=S)NC(=O)c2ccco2)cc1`: -2.62%.
For `Cc1nc(-c2ccc(F)cc2)c(CC(=O)N2CCN(S(=O)(=O)c3ccc(F)cc3)CC2)s1`, the max response is -1.12%.
The figure for `O=C(Nc1cccc(S(=O)(=O)Nc2ccc(Cl)cc2)c1)c1ccc2c(c1)OCCO2` is 12.5% (active); for `O=S(=O)(NCC1CC1)c1ccc(F)c(Cl)c1` it is 0.9%; for `Cc1ccc(SCCN2C(=O)NC(C)(C)C2=O)cc1` it is -0.406%.
The figure for `Cc1ccc(NC(=S)NC(=O)/C=C/c2ccc(Cl)cc2)cc1` is 8.42%; for `O=C(Nc1nnc(CCOCCOCCc2nnc(NC(=O)c3ccco3)s2)s1)c1ccco1` it is -1.29%.
Next, `O=C(COC(=O)/C=C/c1cccs1)NC1CCCCC1`: -0.796%; `CC1C(=O)Nc2ccccc2N1C(=O)c1c(F)cccc1F` (configuration not stated): -2.05%.
As for `CCOc1cc(/C=N/O)ccc1OCc1ccccc1F`, the max response was 30.7% (active).
As to `Cc1nc2ccc(S(=O)(=O)N(C)CC(=O)NC(C)c3ccccc3)cc2s1` (configuration not stated), the max response is -0.483%.
Next, `Cc1ccc(NC(=S)N(CCCN2CCCC2)Cc2cccn2Cc2ccc(Cl)cc2)cc1`: -7.32%; `CC(C)c1ccc(NC(=O)C2CCCN(S(=O)(=O)c3cccnc3)C2)cc1` (configuration not stated): 5.83%.
The figure for `CSc1ccccc1OCc1cc(C(=O)N(C)CCc2c(C)n[nH]c2C)no1` is 15.1%; for `CN(CC(=O)Nc1c(Cl)cccc1Cl)C(=O)CNC(=O)C1CCCCC1` it is 5.73%; for `Cc1ccc(-c2nc(CS(=O)(=O)CC(=O)NCc3ccc4c(c3)OCO4)c(C)o2)cc1` it is -6.73%.
The figure for `Cc1ccc(CNC(=O)C(=O)c2cn(CC(=O)N3CCCC3)c3ccccc23)cc1` is 20.3% (active).
As for `CC(C)(C)c1ccc(/C=C/C(=O)NCCCn2ccnc2)cc1`, the max response is -3.02%.
The figure for `COc1cc(Nc2nc3ccc(Cl)cc3n3cnnc23)cc(OC)c1OC` is -8.65%; for `Cc1ccc2nc(Nc3ccccc3O)nc(-c3ccccc3)c2c1` it is 0.615%; for `CCOc1ccc2[nH]c(C(=O)N/N=C/c3cccc(OC)c3OC)cc2c1` it is 9.3%.
The figure for `Cc1cc(C)cc(NS(=O)(=O)Cc2ccccc2)c1` is 2.71%.
Take `Cc1cccc(NC(=O)Cc2ccc(Br)cc2)n1`: the max response is 33.4% (active).
The figure for `c1ccc(-c2nnc(SCc3nc4ccccc4[nH]3)o2)cc1` is 10.9%; for `COc1ccc(COC(=O)c2n[nH]c3ccccc23)cc1F` it is 67% (active).
The figure for `COc1cc(NC(=O)Nc2ccc(C)cc2)cc([N+](=O)[O-])c1` is 24%; for `O=C(COc1ccc2c(C(F)(F)F)cc(=O)oc2c1)Nc1ccc2c(c1)OCCO2` it is 5.22%; for `CCCCc1ccc(NC(=S)NCCCN2CCOCC2)cc1` it is 12%.
For `CC(C)NS(=O)(=O)c1ccc(OCC(=O)Nc2ccc3c(c2)OCCO3)cc1`, the max response is 2.4%.
For the molecule `COc1ccc(-c2cn3cccnc3n2)cc1`, the max response is 23.9% (active).
The figure for `NS(=O)(=O)c1ccc(NC(=O)COC(=O)CCc2c[nH]c3ccccc23)cc1` is -3.16%; for `Cc1cccc(NC(=O)c2nnn(-c3cccc(C(F)(F)F)c3)c2N)c1` it is 19.9%; for `COc1ccc(NC(=O)CN2C(=O)COc3ccc(S(=O)(=O)N4CCOCC4)cc32)cc1` it is -5.3%.
The figure for `COc1ccccc1Nc1nc(N)nc(CSC(=S)N2CCOCC2)n1` is 23.7% (active); for `CC(C)c1nc2sc3c(c2c(=O)n1N)CC(C)(C)OC3` it is 11.6%.
Regarding `N/C(=N\OC(=O)/C=C/c1ccccc1)c1ccc(Br)cc1`, the max response is 1.02%.
The figure for `COc1ccc2cc1Oc1ccc(cc1)C[C@H]1c3cc(c(OC)cc3CCN1C)Oc1c(O)c(OC)cc3c1[C@H](C2)N(C)CC3` is -1.4%; for `N#Cc1ccc(CSc2nnc3ccccn23)cc1` it is 5.39%; for `Cc1ccc(C2C(C#N)C(C#N)N3CCCN23)cc1` (configuration not stated) it is 14.4%.
The figure for `O=C(CCC1CCCN(C(=O)Cc2ccc(F)cc2)C1)N1CCN(c2ccccn2)CC1` (configuration not stated) is -1.12%; for `c1ccc2sc(C3CCCNC3)nc2c1` (configuration not stated) it is 30.8% (active); for `Cc1ccc(NC(=O)Nc2ccccc2)c(Br)c1` it is 64.5% (active).
In the case of `O=C(Nc1ccc(Cl)cc1)C1c2cccc[n+]2CC(=O)N1Cc1ccc2c(c1)OCO2` (configuration not stated), the max response was 17.1%.
The figure for `COCCN1C(=O)C(=O)/C(=C(/O)c2ccc(S(=O)(=O)N3CCOCC3)cc2)C1c1ccc(O)c(OC)c1` (configuration not stated) is -5.59%; for `O=C(NCCOc1cccnc1)c1ccc(OC2CCN(Cc3ccccn3)CC2)cc1` it is 10.4%.
Next, `CCCCC(=O)N/N=C(\C)CC(=O)Nc1cc(Cl)ccc1OC`: -1.06%; `CO/N=C/CC(=O)c1ccc(OC)cc1`: 49.2% (active).
Next, `CC(C)CNS(=O)(=O)c1ccc(CCC(=O)NCc2ccc(Cl)cc2)cc1`: -1.7%.
On to `CC1CCN(c2ccc([N+](=O)[O-])c(SCCO)c2)CC1`, for which the max response was 1.83%.
Next, `Cn1nc(-c2ccccc2)c(CSc2cccc(Cl)c2)c1Cl`: -2.67%; `CCc1ccc2nc(Nc3ncc(C(C)=O)c(C)n3)nc(C)c2c1`: 4.49%; `CCCCCCCCCCCCN=C(N)N`: 13.5% (active).
`COc1cccc(NC(=O)c2ccccc2SC)c1`: the max response is 2.56%.
In the case of `CCN1CCC2(CC1)N=C(c1ccc(F)cc1)C(=S)N2C(=O)c1ccc(C)cc1`, the max response is -0.381%.
For `CC(=O)N1c2ccc(S(=O)(=O)N3CCCC(C(=O)Nc4ccc(C)cc4C)C3)cc2CC1C` (configuration not stated), the max response is -0.234%.
As to `COCCNc1nc(N)c([N+](=O)[O-])c(N2CCCCCC2)n1`, the max response was 3.03%.
Next, `O=C(NCCCc1ccccc1)C(=O)c1c[nH]c2ccccc12`: 14.7% (active); `CCC1(CC)NC(=O)N(Cc2nc3ccccc3s2)C1=O`: 19.8% (active); `COc1ccc(NC(=O)COc2ccc(C(=O)c3ccc(F)cc3)cc2)cc1S(N)(=O)=O`: -1.97%.
Next, `O=C(C1CC(=O)N(c2ccc(Br)cc2)C1)N1CCCC1` (configuration not stated): 4.73%; `O=C(CSc1nnc2ccc(-c3ccncc3)nn12)N1CCCCC1`: -4.64%.
`Cc1nn(C)c(C)c1C(C)NC(=O)c1ccc(OC2CCN(Cc3ccccn3)CC2)cc1` (configuration not stated): the max response was -1.08%.
Next, `CC1(C)Cc2ccccc2/C(=C/C(=O)c2ccccc2)N1`: 4.21%; `O=c1ccc(-c2ccc(S(=O)(=O)Nc3ccccc3)o2)n[nH]1`: -12.6%; `CCOc1ccc2c(=O)c(-c3ccc4c(c3)OCCCO4)c(C)oc2c1`: 7.6%.
The figure for `Cc1cc(C)nc(Nc2ncn[nH]2)n1` is -1.33%; for `COc1ccc(C(=O)NC2CCN(C(=O)Nc3ccc(F)cc3)CC2)cc1` it is -4.59%; for `Cn1nccc1C(=O)NC1CCCc2c1cnn2-c1ccccc1F` (configuration not stated) it is -0.344%.
The figure for `Cc1ccc(C(=O)Nc2nnc(C3=COCCO3)o2)cc1C` is 14.8% (active).
`CS(=O)(=O)N(CC(=O)N1CCN(Cc2ccccc2)CC1)c1ccc2c(c1)OCCO2`: the max response is -2.95%.
Next, `C/C(=N\NC(=O)c1ccc(NS(=O)(=O)c2cccs2)cc1)c1ccc2ccccc2c1`: 7.4%; `CCc1ccc(CNC(=O)CCc2nc(-c3cccs3)no2)cc1`: -4.69%.
Next, `C=CCc1ccccc1OCC(O)CN1CCN(CCO)CC1` (configuration not stated): -1.25%; `CC(C)CC(=O)N1CCN(Cc2ccccc2Br)CC1`: -2%; `CC(=O)Oc1ccc(-c2cccc(C(=O)N3CCCCC3)c2)cc1`: 12.6% (active).
Next, `CC(C)c1cc(C(=O)N/N=C/C(Br)=C/c2ccccc2)n[nH]1`: 14.6% (active); `Cc1ccccc1OCCOc1ccc([N+](=O)[O-])cc1/C=N/n1cnnc1`: -2.75%.
